This is a sample that favours compounds with a hit; in the whole collection about 3.4% have one here.
FBW7 activator: activators of human E3 ligase FBW7; Q969H0; AlphaScreen FBW7–phospho-cyclin E peptide binding, activator screen; normalized activity (activation), % at 26.1 µM; 650,000 compounds, 0.13% hits; AID 1259310; in the data active = normalized activity above about 1.9%;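 also: purified mutant Fbw7 with reduced substrate affinity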
Target sequence (Q969H0 whole entry, looked up): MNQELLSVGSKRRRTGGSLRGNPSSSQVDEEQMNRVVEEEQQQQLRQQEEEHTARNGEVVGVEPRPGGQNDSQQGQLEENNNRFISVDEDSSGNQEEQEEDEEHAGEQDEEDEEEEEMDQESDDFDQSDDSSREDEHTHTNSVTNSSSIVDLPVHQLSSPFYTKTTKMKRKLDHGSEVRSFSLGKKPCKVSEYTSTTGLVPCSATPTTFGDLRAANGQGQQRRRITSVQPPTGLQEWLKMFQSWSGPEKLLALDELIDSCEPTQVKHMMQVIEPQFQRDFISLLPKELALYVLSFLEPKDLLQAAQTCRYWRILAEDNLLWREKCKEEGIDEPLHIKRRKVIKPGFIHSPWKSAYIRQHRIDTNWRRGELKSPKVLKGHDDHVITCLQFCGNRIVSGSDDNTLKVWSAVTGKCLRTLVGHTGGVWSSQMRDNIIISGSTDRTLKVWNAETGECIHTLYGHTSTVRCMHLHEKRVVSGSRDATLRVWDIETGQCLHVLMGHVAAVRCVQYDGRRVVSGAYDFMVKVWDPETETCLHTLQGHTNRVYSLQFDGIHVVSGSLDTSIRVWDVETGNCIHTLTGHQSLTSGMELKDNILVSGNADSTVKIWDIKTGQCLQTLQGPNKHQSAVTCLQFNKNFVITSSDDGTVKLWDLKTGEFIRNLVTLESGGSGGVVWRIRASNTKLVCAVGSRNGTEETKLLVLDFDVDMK
GPR151 ag: human GPR151 activation | Q8TDV0 | PathHunter beta-arrestin GPR151 cells, luminescence | activation, % at 11.2 µM | 650,000 compounds, 1% hits | AID 1508602; in the data active = activation above about 4.9%;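 also: 0% = median of compound wells and 100% = cells with positive control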
MITF inh: blocks human microphthalmia-associated transcription factor | O75030 | AlphaScreen MITF homodimerization, bead proximity signal | inhibition, % at 2.6 µM | 650,000 compounds, 0.91% hits; in the data active = inhibition above about 50%;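 also: 0% = vehicle wells with protein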
TEAD-YAP inh: TEAD-YAP interaction inhibition | HEK-TIYL cells, TEAD-Gal4/YAP UAS-luciferase luminescence | inhibition, % at 9.12 µM | 640,000 compounds, 1.4% hits; in the data active = inhibition above about 32%;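 also: 0% = median of test compound wells and 100% = reference inhibitor wells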
An asterisk follows results filed as active; ! = not active in a repeat.

SMILES | FBW7 activator | GPR151 ag | MITF inh | TEAD-YAP inh
COC(=O)C1=C(C)NC(=O)CC1c1cccc2ccccc12 (stereo not drawn) | 0 | 2 | -4 | 3
COc1ccc(S(=O)(=O)Nc2cccc(-c3ccc(N4CCCCC4)nn3)c2)cc1C | 0 | -3 | -10 | 46*
CC(CNC(=O)c1ccc2c(c1)CC(c1nc3ccc(-c4ccnc(N)n4)cc3[nH]1)CO2)c1cccs1 (stereo not drawn) | 2.7* | 1 | -6 | 45*
Cc1cccc2cc(CN(Cc3cccs3)C(=O)N(C)C)c(=O)[nH]c12 | 0 | 3 | 25 | -3
C[C@H](Nc1ccc(C(F)(F)F)cc1[N+](=O)[O-])C(=O)Nc1nc2ccccc2[nH]1 | 0 | 0 | -4 | 32*
CCCCOC(=O)CSC1=C(C#N)C(c2ccccc2)CC(=O)N1 (stereo not drawn) | 0 | 2 | 13 | 45*
COC(=O)C1=CN(Cc2ccc(OC)cc2)C=C(C(=O)OC)C1c1ccccc1F | 1.9* | -2 | 1 | 5
O=C(Nc1cccc(OC(=O)c2cccc(S(=O)(=O)N3CCOCC3)c2)c1)c1ccc(Br)cc1 | 0 | 1 | 6 | 35*
CNC(=O)/C(=C\c1ccccc1)NC(=O)c1ccccc1 | 0 | 0 | 8 | -10
Cc1ccc(CN2CCN(C/C=C/C(C)C)CC2CCO)o1 (stereo not drawn) | 0 | -1 | 3 | -3
CCN(CC)c1nc(NCCN2CCOCC2)nc(N2CCc3ccccc3C2)n1 | 0 | 0 | 13 | 2
O=C(CCn1c(=S)[nH]c2cc3c(cc2c1=O)OCO3)NCc1cccc(Cl)c1 | 0 | -1 | 5 | -1
CCOC(=O)N1CCN(C(c2ccccn2)c2c(C)[nH]c3ccccc23)CC1 (stereo not drawn) | 0 | -1 | 7 | 4
COc1ccc(Nc2ccnc3c(-c4ccc(O)cc4)cnn23)cn1 | 0 | -2 | -15 | 91*
COc1ccc2c(c1)C(C)=CC(C)(C)N2C(=O)CCl | 0 | 1 | -5 | 35*
CC(O)(C#Cc1ccccc1)c1ccccc1 (stereo not drawn) | 0 | 0 | -9 | -2
COc1ccc(-c2ccc(N)cc2)cc1 | 0 | -1 | 3 | -49
CCc1nc(SCC(=O)NCc2cccs2)c2c(C)c(C)sc2n1 | 8.1* | 0 | 4 | -6
COc1cccc(-n2c(SCC(=O)N3CCc4ccccc43)nnc2-c2cccnc2)c1 | 0 | 0 | 0 | 2
O=C(Nc1cccnc1)C(=O)Nc1ccc2c(c1)OCCO2 | 0 | -6 | 22 | 59*
COc1ccc(C(=O)N/N=C/c2cc(Cl)cc(Br)c2O)cc1 | 0 | -1 | 26 | 33*
COc1ccccc1N1CCN(CC(O)COc2cccc3ccccc23)CC1 (stereo not drawn) | 0 | 0 | 12 | 38*!
O=S(=O)(/C=C/c1ccccc1)N1CCN(C/C=C/c2ccccc2)CC1 | 0 | 0 | 11 | 1
COCc1cc(CN2CCOCC2)c(O)c2ncccc12 | -2 | 1 | 90* | 2
CCCC(=O)NC(c1ccc(OC)cc1)c1ccc2cccnc2c1O (stereo not drawn) | -2 | 1 | 50 | 72*
SMILES | FBW7 activator | GPR151 ag | MITF inh | TEAD-YAP inh
O=c1c(CN2CCN(c3ccccn3)CC2)coc2ccccc12 | 0 | -1 | 40 | 38*
C#CCN1C(=O)S/C(=C/c2cc(OC)c3c(c2)OCO3)C1=O | 0 | 0 | 11 | -14
Cc1nn(C)c(C)c1CN(C)S(=O)(=O)c1ccc2ccccc2c1 | 0 | 2 | -2 | 56*
O=C(O)CCNC(=O)CCn1cnc2ccccc2c1=O | 0 | 0 | 18 | 0
CCCOc1ccccc1/C=C1\SC(N)=NC1=O | 0 | 0 | 4 | 7
COc1ccc(N2Cc3ccc(C(=O)NN)cc3C2)cc1 | 0 | 0 | 26 | -35
O=c1c2ccccc2nc2c3ccccc3c(NCCN3CCOCC3)nn12 | 0 | 1 | -5 | 74*
c1ccc2[nH]c(Sc3nc4ccccc4n4cnnc34)nc2c1 | 0 | 2 | 2 | 7
NC(=O)c1ccc2nc(-c3ccccc3)sc2c1 | 0 | -11 | 1 | 73*
COc1cccc(Nc2nnc(Cc3ccccc3Cl)c(=O)[nH]2)c1 | 0 | -1 | -4 | 46*
COc1cccc(-c2cn3nc4c(nc3n2)CCCC4)c1 | 0 | -8 | -1 | 66*
NC(=O)c1ccc(NC(=O)CSc2nnc(-c3ccc(Cl)cc3)n2N)cc1 | 0 | 0 | 3 | 6
COc1cc2nc(Oc3ccccc3)nc(Nc3cc(OC)c(OC)c(OC)c3)c2cc1OC | 0 | 5 | 10 | 56*
O=C(CNC1CCCCC1)Nc1c2c(nc3c1CCC3)CCC2 | 0 | 0 | 40 | -7
Cc1ccc2nc(/C(C#N)=C/c3ccccc3O)[nH]c2c1 | 0 | -9 | 6 | 97*
COCCn1nnnc1C(c1ccc(OC)cc1OC)N1CCc2ccccc2C1 (stereo not drawn) | 0 | -1 | 2 | 12
CCOc1cc(C2Nc3ccc(C(=O)c4ccccc4)cc3NC3=C2C(=O)CC(C)(C)C3)ccc1O (stereo not drawn) | 0 | -1 | 4 | 45*
Fc1ccc2c(c1)nc(N1CCCC1)c1nccn12 | 0 | 1 | -2 | -18
O=S(=O)(Nc1ccc(Cl)cn1)c1ccc(Cl)s1 | 0 | 0 | -10 | 2
CCN(CC)CCCn1c2c(c(SCC(=O)Nc3cc(Cl)ccc3OC)nc1=O)CCC2 | 0 | 1 | -10 | -6
CC1CCCN(c2ncnc3c(-c4ccccc4)nsc23)C1 (stereo not drawn) | 0 | 1 | 0 | 80*
O=C(Nc1ccc(F)cc1)c1ccc2c(c1)OCCO2 | 0 | -7 | -1 | 59*
O=C(Nc1nccs1)c1cn(-c2ccccc2)nc1-c1cccnc1 | 0 | 2 | -2 | 38*
COc1cc(C(=O)Nc2nnc(C)s2)c(Br)c(OC)c1OC | 1 | -2 | -9 | -1
NC(C(=O)Nc1ccc(-c2ncnc3[nH]ccc23)cc1)c1ccc(Cl)cc1 (stereo not drawn) | 0 | 0 | 17 | 57*
SMILES | FBW7 activator | GPR151 ag | MITF inh | TEAD-YAP inh
NC(=O)c1cc([N+](=O)[O-])ccc1N1CCOCC1 | 0 | 0 | -2 | -3
Cc1cccc(Nc2nc3nonc3nc2N2CCC(Cc3ccccc3)CC2)c1C | 0 | 0 | -6 | -1
COc1cc(C(=O)NN2C(=O)c3ccccc3C2=O)cc(OC)c1OC | 0 | 0 | -2 | 52*
NNc1ccc2nnc(C(F)(F)C(F)(F)C(F)(F)F)n2n1 | 1.9* | 0 | 5 | 9
c1coc(-c2nnc(-c3cc4c(s3)CCCC4)o2)c1 | 0 | -8 | -6 | 54*
Fc1ccccc1C1CCN(Cc2nnnn2C2CCCC2)CC1 | 0 | 0 | 33 | 5
CC(=O)N(C1=C(N2CCCC2)C(=O)c2ccccc2C1=O)c1cccc(F)c1 | 0 | -2 | 18 | 42*
O=C(N/N=C/c1c[nH]c2ccccc12)c1cc(-c2ccncc2)nc2ccccc12 | 0 | -2 | 6 | 35*
O=C1/C(=C/C=C/c2ccco2)CCC/C1=C\C=C\c1ccco1 | 0 | 0 | 64* | -2

Source: PubChem BioAssay
